Laboratory results as given in ChEMBL document CHEMBL4513216, “Probing the Open Global Health Chemical Diversity Library for Multistage-Active Starting Points for Next-Generation Antimalarials” (ACS Infect Dis, 2020).
Screen size: about 65,000 compounds; about 2,100 (3.2%) showed an effect of 50% or more. The median lay at about -52%. The sample holds strong results, similar compounds and a random draw of the others, so the mix is not that of the screen.

Tested on: Plasmodium falciparum
Assay: Screen against P. falciparum Asexual Blood Stage (ABS), at 5uM
Type: functional, Dd2
Conditions: tested at 5 uM

In order of rising INHIBITION:
1. CC(Cn1cccn1)NCc1nc(-c2cccs2)no1 (stereo not drawn)  -230%
2. Cc1ncsc1CN1C[C@@H](OCc2ccncc2)[C@H]2OCCC[C@H]21  -190%
3. CN(C)Cc1cncc2c1CCN(C1CCOCC1)C2  -179%
4. CCCC12CN3CC(C)(CN(C1)C3c1[nH]c(=O)[nH]c(=O)c1C)C2=O (stereo not drawn)  -167%
5. Cc1noc([C@H]2C[C@H]3OCC[C@H]3N(Cc3ccncc3)C2)n1  -164%
6. CCN1CCC(c2cncc(N(C)C)n2)CC1  -163%
7. COc1ccc(Cl)cc1CC(=O)N1CCN(CC(C)(C)O)CC1  -155%
8. CN1C(=O)C2(CCN(CCO)C2)c2ccccc21 (stereo not drawn)  -143%
9. O=C(O)[C@@H]1CN(CC(=O)N2CCCCC2)C[C@H]1c1ccc(F)cc1  -140%
10. Cc1noc(C)c1CN1CC[C@H]2OCC[C@@]2(C(=O)NCC2CC2)C1  -139%
11. COCc1cncc2c1CCN(Cc1cnn(C)c1)C2  -135%
12. CN(CCOCC1CC1)C(=O)Nc1ccc(C#N)c(Cl)c1  -115%
13. CN(C)Cc1cncc2c1CCN(CC(=O)N(C)C)C2  -114%
14. Cc1cccc(CN2C[C@@H]3COC[C@]3(COCC(=O)N(C)C)C2)n1  -104%
15. c1cc([C@H]2C[C@@H]3CCN(Cc4nccs4)C[C@H]3O2)ncn1  -99.9%
16. O=C1Nc2ccccc2CC12CCN(CCO)C2 (stereo not drawn)  -93.6%
17. CSc1ccccc1C(=O)C1CCCN(Cc2cc(C(C)C)[nH]n2)C1 (stereo not drawn)  -93.2%
18. c1ccc(O[C@H]2CO[C@@]3(CCCN(Cc4nccs4)C3)C2)nc1  -90.3%
19. CN(C)CCN(CC1CCCO1)C(=O)Cc1cn2ccccc2n1 (stereo not drawn)  -90.1%
20. CN1CC=C(c2noc(CCC(=O)N3CCc4ccccc43)n2)CC1  -88.8%
21. CCCS(=O)(=O)N1CCN(CCOC)c2nc(C)ccc2C1  -87%
22. O=C(C1CC1)N1CC2(CCNCC2)C1  -76.2%
23. CN(C)C(=O)CN1CC[C@@H]2O[C@@H](COCc3cccnc3)CC[C@@H]21  -71.1%
24. CCS(=O)(=O)N1CCOC2(CCCN(Cc3ccccn3)C2)C1 (stereo not drawn)  -69.2%
25. O=C(C1CC=CC1)N1CCC2(CC1)OCCO2  -69.1%
26. O=C(O)[C@@H]1CN(CC(=O)N2CCCCCC2)C[C@H]1c1ccc(F)cc1  -66.2%
27. CC(C)C(NC(=O)c1ccccc1F)C(=O)N1CCC2(CC1)OCCO2 (stereo not drawn)  -65.9%
28. NC(=O)CN1CCCCC1c1ccc(-n2ccnc2)nc1 (stereo not drawn)  -59.6%
29. O=C(N1CCCO1)[C@]12COC[C@H]1CN(Cc1cccnc1)C2  -58.8%
30. Cn1cc(C2SCC(=O)Nc3c2c(=O)[nH]n3C2CCOCC2)cn1 (stereo not drawn)  -57.4%
31. Fc1cnc(N2CCO[C@H]3CN(CC4CCOC4)C[C@H]32)nc1 (stereo partly drawn)  -57.2%
32. CCn1cc(NC(=O)N2CCN(C(=O)Oc3ccccc3)CC2)cn1  -56.8%
33. COc1nc(C)ccc1CNc1cc(N2CCCC2CO)ncn1 (stereo not drawn)  -50.3%
34. CC(C)CN1C[C@@H]2C[C@H](C(=O)Nc3cccnc3)[C@H](C1)O2  -48.5%
35. Cc1nc(N2C[C@H]3CC[C@@H](C2)N3)nc2cc(S(C)(=O)=O)ccc12  -46.7%
36. Cn1ncc(NCc2cccc(OCC(F)(F)F)c2)c(Cl)c1=O  -44.7%
37. Cc1noc(C)c1CN1CC[C@H]2OCC[C@@]2(C(=O)N(C)C)C1  -41.2%
38. CCN1C[C@H]2[C@@H](C1)N(S(=O)(=O)c1cccnc1)CC[C@H]2OC  -40.3%
39. CC(C)c1ocnc1C(=O)N1CCC2(CC1)OCCO2  -39.3%
40. O=C(N[C@H]1CN[C@H]2CCCO[C@H]21)c1cscn1  -37.2%
41. O[C@@]1(CNCCCOc2cccnc2)CCCN2CCCC[C@@H]21  -36.8%
42. CC(=O)N1CC[C@H]2N(C)CC[C@@]2(C(=O)Nc2cccnc2)CC1  -36%
43. COc1cccc2c(=O)n(C3CCCNC3)cnc12 (stereo not drawn)  -35.5%
44. Cc1nc(CN2CCCC3(CCN(c4cccnc4)C3=O)C2)cs1 (stereo not drawn)  -34.3%
45. O=C1CSC(c2ccccc2)c2c(n(C3CCOCC3)[nH]c2=O)N1 (stereo not drawn)  -34.2%
46. Cc1ccc(NC(=O)N2CCC(CO)(Nc3ccccc3)CC2)cc1  -31.275%
47. Cc1cc(CNC(C)Cn2cncn2)ccc1Br (stereo not drawn)  -29.8%
48. Cn1cnc(S(=O)(=O)N2CC3(CCN(Cc4ccncc4)C3)C2)c1  -29.2%
49. CCS(=O)(=O)NC[C@]12COC[C@H]1CN(Cc1cccnc1OC)C2  -27.6%
50. Cn1nc(-c2cccs2)cc1[C@H]1CN2CC[C@H]1C[C@@H]2CN  -26%
51. COC[C@H]1CCC[C@]12CN(Cc1cccc(C)n1)CCO2  -25.5%
52. O=C(NCc1cnn2cccnc12)C1CC2(CCNCC2)CN1 (stereo not drawn)  -20.8%
53. CCC(O)CN1CCN(C(=O)Cc2cc(Cl)ccc2OC)CC1 (stereo not drawn)  -17.7%
54. CC(C)c1nc(CC(=O)N2CCN(C)CC2c2ccccc2)cs1 (stereo not drawn)  -16.5%
55. CC(c1ccc(F)cc1)N1CCN(Cc2ccc(C#N)cc2)CC1 (stereo not drawn)  -14.8%
56. OCCN1CCOC2(CCCN(c3ncccn3)C2)C1 (stereo not drawn)  -14.1%
57. Cc1ccc(N2CCO[C@H]3CN(Cc4ccc(F)cc4)C[C@H]32)nn1  -3.71%
58. CCC/C=C/c1ccc(CN2CCN(C)CC2)cn1  0.24%
59. Cc1noc(C)c1CN1CC[C@@H]2O[C@@H](COCC3CC3)CC[C@@H]21  0.666%
60. O=C1[C@H]2CN(Cc3ccc(F)cc3)C[C@H]2CN1c1cncnc1  2.38%
61. Cc1nc(CN2CCC23CCN(C(=O)c2ccncc2)CC3)cs1  2.76%
62. CCNC(=O)c1cn(C(C)(C)C)c2ncccc12  5.57%
63. c1ccc(OC[C@H]2CCC[C@]23CN(Cc2nccs2)CCO3)nc1  6.16%
64. COCCNC(=O)C1(c2ccc(C)c(OC)c2)CCCC1  6.63%
65. O=C(Cc1ccncc1)N1C[C@@H]2CC[C@H]1CN(Cc1cccnc1)C2  10.9%
66. OCCN1CCOC2(CCCN(c3ncc(F)cn3)C2)C1 (stereo not drawn)  11%
67. Cc1noc(C)c1CN1CCO[C@H]2CN(Cc3cnn(C)c3)C[C@H]21  13.9%
68. c1cncc(OC[C@]23COC[C@H]2CN(Cc2ccsc2)C3)c1  20.3%
69. CC(C)C(=O)N1C[C@H]2CCCN[C@H]2C1  28.1%
70. COc1cc(C2(C(=O)NCCn3ccnc3)CCCC2)ccc1C  50%
71. OCCN1CC2(CCN(c3ccccc3)C2)C1  62.8%
72. O[C@@H]1CC(CNCc2ccc(Cl)cc2)(COc2cccnc2)C[C@@H]1O (stereo partly drawn)  70.3%
73. CCCn1nc(C)c(-c2cncn2CC2(N(C)C)CCC(C)CC2)c1C (stereo not drawn)  70.3%
74. Cc1cc(C)c(N(CC(O)CNCc2ccccc2)S(C)(=O)=O)c(C)c1 (stereo not drawn)  70.4%
75. Cc1nccn1CCN(C)c1nc(-c2ccc(Cl)cc2)nc2c1CNC2  70.5%
76. Fc1cccc(N2CCCC3(C2)CN(c2ncccn2)CCO3)c1 (stereo not drawn)  70.6%
77. CC(C)Oc1ncnc2c1CCN(Cc1ccc(F)cc1)CC2  70.8%
78. CC(C)c1nc(CNCC2CCCN2c2cccnn2)cs1 (stereo not drawn)  71.1%
79. CCNC(=O)C(C)NC(=O)c1cnc(-c2ccc(C)cc2C)s1 (stereo not drawn)  71.5%
80. c1cnnc(N2CCCC2CNCc2nc(-c3cccs3)no2)c1 (stereo not drawn)  72.2%
81. COCCOc1ccccc1CNCC1COC2(CCCC2)O1 (stereo not drawn)  74.3%
82. CCCOc1ccccc1C(N)CC(C)C (stereo not drawn)  75.1%
83. OCC1CCCCN1c1ccc(-c2nc(-c3ccccc3F)no2)cn1 (stereo not drawn)  75.5%
84. Cc1csc(C2CCCCN2C(=O)c2cc(C(C)C)[nH]n2)n1 (stereo not drawn)  76.4%
85. Cc1ccsc1CNCC1CCCN1c1cccnn1 (stereo not drawn)  78.8%
86. Cc1cn2c(n1)C(CNCC1=Cc3ccccc3OC1)CCC2 (stereo not drawn)  79%
87. O=C(C1CC2(CCNCC2)CN1)N1CCN(c2cccc(Cl)c2Cl)CC1 (stereo not drawn)  79.2%
88. CN(C)c1nc(N)nc(CN2CCC(c3ccccc3)CC2)n1  80.4%
89. CN(CCO)Cc1cc(Cl)ccc1OCC(O)CN1CCCCCC1 (stereo not drawn)  81.5%
90. Cc1nn(C)cc1C1=NS(=O)(=O)N(C)C(C(=O)Nc2ccc(Cl)cc2)=C1  83.4%
91. NC(=O)CCC1CCCN(c2ccnc3cc(F)ccc23)C1 (stereo not drawn)  83.4%
92. COCCN(C)Cc1cc(Cl)ccc1OCC(O)CN1CCCCCC1 (stereo not drawn)  83.9%
93. Cc1ccccc1CC1(CO)CCCN(c2ncncc2C(C)C)C1 (stereo not drawn)  85%
94. NCC(=O)N1CCCCC1c1ccc(F)cc1 (stereo not drawn)  85.3%
95. O=S(=O)(NCC(c1ccsc1)N1CCCCCC1)c1cccs1 (stereo not drawn)  85.5%
96. CC(C)CN1CCCC1c1ccc(C(=O)Nc2cccnc2)s1 (stereo not drawn)  87.5%
97. Cc1cn2c(n1)C(CNCC1=Cc3cc(Cl)ccc3OC1)CCC2 (stereo not drawn)  88.2%
98. O=C(NCCCOCC1CC1)Nc1ccc(-n2cncn2)c(F)c1  88.3%
99. CCN(CC)CCN(C)c1nc(-c2ccc(Cl)cc2)nc2c1CNC2  88.3%
100. c1ccn2cc(CN3CCCC(c4ccn[nH]4)C3)nc2c1 (stereo not drawn)  89.1%
101. Cc1nn(C)cc1C1=NS(=O)(=O)N(C)C(C(=O)Nc2ccc(Br)cc2)=C1  90%
102. CN(CCCO)Cc1cc(Cl)ccc1OCC(O)CN1CCCCCC1 (stereo not drawn)  90.7%
103. Cc1ncc(CN(Cc2ccccn2)Cc2ccccc2Cl)n1C  91.6%
